Among the data in PubChem BioAssay (EPA / NIEHS) are outcome and AC50 values, retold here.

Molecules are shown by their SMILES. Several values for one entry are separate records, joined by “and”; a condition that tells them apart may be missing. Equal values may be shown once. Some compounds were tested as several samples or in several runs, with calls that do not always agree. Activity calls are given as the source filed them. How the source made its calls, unless noted: active means hit-call score of the fitted dose curve at least 0.9, where 1 is the maximum; inactive means score below 0.9.

Test [1] is described as follows: CCTE_Shafer_MEA_dev_inter_network_spike_interval_mean: CCTE's Neural Network Formation Assay for Mean Inter-network Spike Interval, Shafer Lab (AID 2284047). Summed up:
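Compound was given at plating to primary rat cortical neurons and renewed with full medium changes on DIV 5 and 9. Extracellular activity was recorded on days 5, 7, 9, 12; AUC values were fitted for loss relative to DMSO control.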

Test [2] is described as follows: CCTE_Shafer_MEA_dev_network_spike_number: CCTE's Neural Network Formation Assay for Number of Network Spikes, Shafer Lab (AID 2284048).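 Further: synchronized bursts across electrodes counted on days 5 7 9 12 and integrated as AUC.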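 On AC50: fit as a loss of signal meaning fewer network spikes than DMSO.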 Summed up:
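Extracellular recordings from 16-electrode wells track network formation in rat cortical cultures under continuous treatment from plating. The endpoint is network spike number, expressed as AUC across DIV 5–12 relative to DMSO vehicle.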

Test [3] is described as follows: CCTE_Shafer_MEA_dev_network_spike_peak: CCTE's Neural Network Formation Assay for Mean Number of Electrodes in Network Spike, Shafer Lab (AID 2284049).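 On AC50: fitted for loss of signal meaning fewer electrodes in network spikes than DMSO.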 Summed up:
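Continuous 12-day exposure of rat cortical cultures, starting at plating, on MEA plates. Endpoint: electrodes participating in network-spike peaks, AUC across DIV 5–12, DMSO as negative control.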

Test [4] is described as follows: CCTE_Shafer_MEA_dev_spike_duration_mean: CCTE's Neural Network Formation Assay for Mean Spike Duration, Shafer Lab (AID 2284051).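 Further: mean network spike duration pooled as area under curve over DIV 5 to 12 recordings.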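 On AC50: potency for a decrease in mean network spike duration versus DMSO.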 The essentials: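 With DMSO as baseline, loss of mean network spike duration was scored from extracellular recordings of rat cortical neurons on MEA plates. Exposure spanned plating to DIV 12; the four recording days were collapsed into one AUC value.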

A short description of test [5]: CCTE_Shafer_MEA_dev_network_spike_duration_std: CCTE's Neural Network Formation Assay for Standard Deviation of Network Spike Duration, Shafer Lab (AID 2284052).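 Further: area under curve of spike duration SD across recording days 5 to 12; hits are decreases in network spike duration SD versus DMSO vehicle.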 The essentials: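 Developing networks of rat cortical neurons were exposed over twelve days in vitro on 48-well MEA plates. Trapezoidal AUC of recordings (DIV 5–12) was analysed for signal loss relative to DMSO vehicle.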

Test [6] is described as follows: CCTE_Shafer_MEA_dev_per_network_spike_spike_number_mean: CCTE's Neural Network Formation Assay for Mean Number of Spikes in a Network Spike, Shafer Lab (AID 2284053). Summed up:
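First, rat cortical cells (1.5 x 10^5/well) were seeded onto MEA wells; second, dosing began at plating and was refreshed on DIV 5 and 9; finally, network-spike spike counts across DIV 5–12 were summarized as AUC.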

A short description of test [7]: CCTE_Shafer_MEA_dev_per_network_spike_spike_percent: CCTE's Neural Network Formation Assay for Percent of Spikes in a Network Spike, Shafer Lab (AID 2284054). Summed up:
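Developing networks of rat cortical neurons are dosed at day 0 and recorded extracellularly four times up to day 12. The endpoint is the area under the curve of percent spikes in network spikes, fitted in the negative direction relative to DMSO.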

The subject of a further test is DIO2 (gene 1734). The test is described as follows: CCTE_GLTED_hDIO2: CCTE's human Deiodinase 2 (DIO2) Inhibition Assay, Great Lakes Toxicology and Ecology Division (GLTED) Lab (AID 2284050; active means hit-call score of the fitted dose curve at least 0.9, where 1 is the maximum). The essentials: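 Iodide released by human deiodinase 2 over 3 h with test chemical, measured spectrophotometrically via Sandell-Kolthoff cerium/arsenic reaction. Run n=3; inhibition referenced to DMSO.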

In the next test the test system is DIO3 (gene 1735). The test is described as follows: CCTE_GLTED_hDIO3: CCTE's human Deiodinase 3 (DIO3) Inhibition Assay, Great Lakes Toxicology and Ecology Division (GLTED) Lab (AID 2284055; active means hit-call score of the fitted dose curve at least 0.9, where 1 is the maximum;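 on AC50: potency is for inhibition seen as loss of released iodide signal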). As for the experimental part:
CCTE_GLTED_hDIO3 is a cell-free, single-readout assay designed to test the inhibitory activity of chemicals toward human iodothyronine Deiodinase type 3 (DIO3) enzyme. Enzyme is incubated in presence of test chemical for 3 hours during which uninhibited enzyme liberates free iodide from substrate. Free iodide is measured in a second step using the Sandell-Kolthoff method.CCTE_GLTED_hDIO3 is the assay component measured from the CCTE_GLTED_hDIO3 assay. It is designed to make measurements of enzyme activity, a form of enzyme reporter, as detected with absorbance signals by spectrophotometry.Data from the assay component CCTE_GLTED_hDIO3 was analyzed into 1 assay endpoint. This assay endpoint, CCTE_GLTED_hDIO3, was analyzed in the positive analysis fitting direction relative to DMSO as the negative control and baseline of activity. Using a type of enzyme reporter, loss-of-signal activity can be used to understand changes in the enzymatic activity as they relate to the gene DIO3. Furthermore, this assay endpoint can be referred to as a primary readout, because the performed assay has only produced 1 assay endpoint. To generalize the intended target to other relatable targets, this assay endpoint is annotated to the 'deiodinase' intended target family, where the subfamily is 'deiodinase Type 3'.
[…] assay, developed at Great Lakes Toxicology and Ecology Division (GLTED) within the EPA's Center for Computational Toxicology and Exposure (CCTE), is designed to test the chemicals' ability to inhibit DIO3. Assay uses human deiodinase type 3 (DIO3) enzyme produced with adenovirus expression system. Assay is based on iodide release measured by the Sandell-Kolthoff method and is run in 96-well plate format with assay plates run in triplicate (n=3). The method used for the deiodinase assay was largely based on Renko et al. (2012, 2015). These works describe the utilization of the SK reaction to measure deiodinase-liberated iodide in a 96-well-plate format. The SK reaction is based on the reduction of the yellow-colored cerium IV to the non-colored cerium III by arsenic, with the rate of this reaction increased in the presence of iodide in a concentration-dependent manner (Sandell and Kolthoff, 1937). Iodinated test chemicals can interfere as competitive inhibitors, or if the stock chemical has contaminating free-iodide present. Other chemicals, e.g.: nitrite, iron, and thiocyanate can interfere with the Sandell-Kolthoff reaction (see Sandell and Kolthoff, 1937).

Broadly, the AC50 is the concentration giving half of the maximal activity seen. `COC(=O)Nc1nc2ccccc2[nH]1`: the molecule was classed as inactive in [1], in test [2] and in test [5]. For the same molecule, the half-maximal activity concentration (AC50) in test [3] is 12.5 µM (active); in test [4], 12.5 µM (active); in [6] it was 12.5 µM (active); in [7] it was 5.94 µM (active).
As for `CN(C)[C@@H]1C(=O)C(C(N)=O)=C(O)[C@@]2(O)C(=O)C3=C(O)c4c(O)cccc4[C@@](C)(O)[C@H]3C[C@@H]12`, the call (in test [1]; in test [2]; in [3]; in the test on DIO2 (gene 1734); in test [4]; in test [5]) was inactive. Further, the molecule was classed as inactive in [6] and in test [7]. In addition, in the test with DIO3 (gene 1735), the concentration at half-maximal activity (AC50) is 79.8 µM (active).
Take `Oc1ccc2ccc3cccc4ccc1c2c34`: the results for the concentration at half-maximal activity (AC50) with DIO2 (gene 1734) and in the test with DIO3 (gene 1735) were 100 µM (active) and 61.4 µM (active), respectively.
As to `CC(C)(O)c1cnn2c(-c3ccc(F)c(-c4c(F)cccc4C#N)c3)cnc2n1`, the molecule was called inactive in [1], in [2], in test [5] and in test [6]. Moreover, the results for the AC50 in test [3], in test [4] and in test [7] were 1.98 µM (active), 1.98 µM (active) and 10 µM (active), respectively.
For `ClC1=C(Cl)[C@]2(Cl)[C@H]3[C@H]([C@@H]4C=C[C@H]3C4)[C@@]1(Cl)C2(Cl)Cl`, the molecule was called inactive in test [1] and in test [5]. Also, the concentration at half-maximal activity (AC50) in [2] is 7.56 µM (active); in test [3], 5.55 µM (active); in test [4], 5.79 µM (active); in test [6] it was 1.98 µM (active); in test [7], 7.67 µM (active).
Regarding `C[C@]12C=CC3=C4CCC(=O)C=C4CC[C@H]3[C@@H]1CC[C@@H]2O`, the AC50 is 100 µM (active) in the test on DIO2 (gene 1734) and 23.5 µM (active) in the test with DIO3 (gene 1735).
For the molecule `CC(C)(C)C(O)(CCc1ccc(Cl)cc1)Cn1cncn1` (stereo not given), the molecule was classed as inactive in [1], in test [5] and in test [7]. The concentration at half-maximal activity (AC50) was 0.801 µM (active) in test [2], 15 µM (active) in [3], 15 µM (active) in [4] and 15 µM (active) in test [6].
As for `ClC1=C(Cl)C2(Cl)C3C(Cl)C=CC3C1(Cl)C2(Cl)Cl` (stereo not given), the outcome in test [1] and in test [2] was inactive. The concentration at half-maximal activity (AC50) in [3] is 4.19 µM (active); in test [4], 4.2 µM (active); in [5], 744 nM (active); in [6] it was 2.98 µM (active); in [7], 1.4 µM (active).
For `C1=Cc2cccc3cccc1c23`, the outcome in [1], in test [2], in [3], in [4], in [5] and in test [6] was inactive. The molecule was called inactive in [7].
`COP(=S)(OC)SCN1C(=O)c2ccccc2C1=O`: the molecule was classed as inactive in test [1], in [2], in test [5], in test [6] and in [7]. Also, the AC50 in test [3] was 37.6 µM (active) and 51.5 µM (active); in test [4], 36.7 µM (active) and 23.6 µM (active); in test [6], 31.8 µM (active); in [7], 20.2 µM (active).
`[O-][Cl+]O`: the outcome in test [1], in [2], in test [3], in test [4], in test [5] and in test [6] was inactive. In addition, the molecule was classed as inactive in test [7].
For the molecule `ClCCOCCCl`, the call in the test with DIO2 (gene 1734) and in the test with DIO3 (gene 1735) was inactive.
In the case of `Clc1ccc(C(c2ccc(Cl)cc2)C(Cl)(Cl)Cl)cc1`, the outcome in test [1] was inactive. Besides, the AC50 is 2.58 µM (active) and 2.86 µM (active) in [2]; 3.55 µM (active) and 6.68 µM (active) in test [3]; 2.62 µM (active) and 8.54 µM (active) in [4]; 1.98 µM (active) and 8.91 µM (active) in test [5]; 6.95 µM (active) and 5.75 µM (active) in test [6]; 3.02 µM (active) and 4.15 µM (active) in [7].
